Mtb BioA inh – inhibitors of Mycobacterium tuberculosis BioA enzyme; purified M. tuberculosis BioA enzyme, plate reader; inhibition, % at 9.99 µM; actives 0.096% (n = 360,000); AID 602481; in the data active = inhibition above about 40%
Yp Topo-I inh – inhibitors of Yersinia pestis topoisomerase I. Y. pestis Topo-I cleavage product accumulation, plate reader. activity, % at 10 µM. actives 0.064% (n = 360,000). AID 504884; in the data active = activity above about 50%, passing the limit was not always enough
TcdB inh – blocks C. difficile toxin B glycohydrolase activity; P18177; TcdB glycohydrolase enzymatic assay, plate reader; inhibition, % at 9.99 µM; actives 0.24% (n = 350,000); AID 652162; in the data active = inhibition above about 10%
Of the large screens only hits and unclear results are named; the others gave an inactive call. This is a sample that favours compounds with a hit; in the whole collection about 0.32% have one here.

COc1ccc([N+](=O)[O-])cc1NC(=O)CCN1CCN(CCO)CC1	Mtb BioA inh 45
COc1cccc(CNC(=O)C[C@@H]2CC[C@@H]3[C@@H](COc4ccc(NC(C)=O)cc4C(=O)N3C)O2)c1	none (no result: Yp Topo-I inh, TcdB inh)
O=C(/C=C/c1ccccc1)Nc1cccnc1Cl	TcdB inh 16
C[C@H](CO)N1C[C@H](C)[C@H](CN(C)C(=O)Nc2ccccc2)Oc2ccc(NC(=O)Nc3ccc(F)cc3)cc2CC1=O	none (no result: Yp Topo-I inh)
O=C(C[C@@H]1C[C@@H]2c3cc(NC(=O)Nc4ccccc4F)ccc3O[C@@H]2[C@H](CO)O1)NCC(F)(F)F	none (no result: Yp Topo-I inh)
CCOc1ccc(NC(=O)CSc2nnc(C3CC3)n2C2CC2)cc1	none
CCNC(=O)C[C@H]1CC[C@H]2[C@@H](COc3ccc(NC(C)=O)cc3C(=O)N2C)O1	none (no result: Yp Topo-I inh)
C[C@@H]1C=C[C@](Cc2ccccc2)(C(=O)NCC2CC2)N1C(=O)c1ccccc1	TcdB inh 11
O=S(=O)(Oc1ccccc1/C=N/n1cnnc1)c1ccccc1	TcdB inh 20 (no result: Mtb BioA inh)
C/C=C/c1ccc2c(c1)O[C@H](CN(C)C(=O)c1ccc3c(c1)OCO3)[C@@H](C)CN([C@@H](C)CO)S2(=O)=O	none (no result: Yp Topo-I inh)
CC(C)(C)N1C(=O)c2ccc(C(=O)Nc3ccc(O)cc3)cc2C1=O	TcdB inh 22
COC(=O)C[C@@H]1CC[C@H]2[C@H](COc3ccc(NC(=O)NC(C)C)cc3C(=O)N2C)O1	none (no result: Yp Topo-I inh, TcdB inh)
CCNC(=O)C[C@@H]1CC[C@H]2[C@@H](COc3ccc(NC(C)=O)cc3C(=O)N2C)O1	TcdB inh 16 (no result: Yp Topo-I inh)
C[C@@H]1CN([C@@H](C)CO)C(=O)c2cccc(NC(=O)C3CCCCC3)c2O[C@H]1CN(C)CC1CCCCC1	none (no result: Yp Topo-I inh)
COc1ccc(C(=O)NC(C(=O)NCc2ccccc2OC)C(C)C)cc1 (stereo not drawn)	TcdB inh 15 (no result: Mtb BioA inh)
C=C[C@H](OC)[C@@H](OC(=O)Nc1ccc(SC)cc1)c1ccc(OCCO)cc1	none (no result: Yp Topo-I inh)
CCCCN(c1nc2ccccc2nc1Cl)S(=O)(=O)c1ccc(C)cc1	Yp Topo-I inh 55 (no result: Mtb BioA inh)
Cc1ccc(C(=O)Nc2ccc(N3CCCCC3)cc2)cc1	TcdB inh 11
C[C@H]1CN([C@@H](C)CO)C(=O)c2c(c3ccccc3n2C)-c2ccccc2CO[C@H]1CN(C)C	TcdB inh 11 (no result: Yp Topo-I inh)
Cc1noc(C)c1NC(=O)Nc1cccc2c1O[C@@H](CN(C)C(=O)NC1CCCCC1)[C@@H](C)CN([C@@H](C)CO)C2=O	none (no result: Yp Topo-I inh)
C[C@@H]1CN([C@@H](C)CO)C(=O)c2c(c3ccccc3n2C)-c2ccccc2CO[C@@H]1CN(C)C	TcdB inh 20 (no result: Yp Topo-I inh)
O=C(NCC[C@H]1CC[C@H](NC(=O)C2CCOCC2)[C@H](CO)O1)Nc1ccc(Cl)cc1	none (no result: Yp Topo-I inh)
O=C(N[C@@H]1CC[C@H](CCNS(=O)(=O)c2ccccc2Cl)O[C@H]1CO)c1ccc(F)cc1	none (no result: Yp Topo-I inh)
C[C@H](CO)N1C[C@H](C)[C@H](CN(C)C)Oc2ccc(NS(=O)(=O)c3cn(C)cn3)cc2C1=O	none (no result: Yp Topo-I inh)
COc1ccc(CCNc2ccc(C(CC(N)=O)NC(=O)c3ccccc3)cc2[N+](=O)[O-])cc1 (stereo not drawn)	none (no result: TcdB inh)
C[C@H]1CN([C@@H](C)CO)C(=O)Cc2cc(NC(=O)Cn3cnnn3)ccc2O[C@@H]1CN(C)Cc1ccccc1	none (no result: Yp Topo-I inh)
C[C@@H]1CN([C@H](C)CO)C(=O)c2cc(NC(=O)c3ccncc3)ccc2O[C@@H]1CN(C)S(=O)(=O)c1cccs1	none (no result: Yp Topo-I inh)
CC1(C)Cc2c(sc3ncn4c(=S)[nH]nc4c23)CO1	TcdB inh 22 (no result: Mtb BioA inh)
CC(=O)Nc1ccc2c(c1)C(=O)N(C)[C@@H]1CC[C@@H](CC(=O)NCC3CC3)O[C@@H]1CO2	none (no result: Yp Topo-I inh)
C/C=C/c1ccc2c(c1)O[C@@H](CN(C)C(=O)Cc1cccnc1)[C@H](C)CN([C@@H](C)CO)S2(=O)=O	none (no result: Yp Topo-I inh)
CNc1nc(SCc2ccc(C)cc2)nc2c1CCCC2	none (no result: TcdB inh)
C[C@@H]1CN([C@@H](C)CO)C(=O)c2cc(NC(=O)Nc3ccccc3)ccc2O[C@H]1CN(C)Cc1ccc(Cl)c(Cl)c1	none (no result: Yp Topo-I inh, TcdB inh)
CCCNC(=O)C[C@@H]1CC[C@@H]2[C@@H](COc3ccc(NC(=O)c4ccc5c(c4)OCO5)cc3C(=O)N2C)O1	none (no result: Yp Topo-I inh)
FC(F)(F)c1ccc(-c2cccc3c2C2CC3CCN2)cc1 (stereo not drawn)	none
O=C(NCCc1ccc(Cl)cc1)c1cnc2n(c1=O)CCS2	none
CCCC(=O)N1CCN(Cc2ccc3c(c2)OCO3)CC1	none (no result: TcdB inh)
N#Cc1ccc(-c2ccc3c(c2)[C@H]2[C@H](CCN2C(=O)c2ccc(F)cc2)[C@H](CO)N3)cc1	none (no result: Yp Topo-I inh, TcdB inh)
Cc1cccc(NC(=O)CN(C)S(=O)(=O)c2cnc[nH]2)c1	none (no result: TcdB inh)
COc1ccc(NC(=O)Nc2ccc3c(c2)C(=O)N([C@@H](C)CO)C[C@@H](C)[C@@H](CN(C)S(C)(=O)=O)OCCCC[C@@H](C)O3)cc1	none (no result: Yp Topo-I inh)
CCOC(=O)C1=C(C)NC(=S)N(C(C)=O)C1c1ccc(OC)c(OC)c1 (stereo not drawn)	none
Cc1nc(C)c(C(=O)Nc2cccc(F)c2)s1	Mtb BioA inh 47
CCOc1ccc(C(=O)NC(C(=O)NCc2ccccc2OC)C(C)C)cc1 (stereo not drawn)	none (no result: Mtb BioA inh)
CNC(=O)C[C@H]1CC[C@@H]2[C@H](COc3ccc(NC(=O)c4ccccc4OC)cc3C(=O)N2C)O1	none (no result: Yp Topo-I inh)
CCC(=O)N1[C@@H](CO)[C@@H](c2ccccc2)C12CN(C(=O)Nc1cccc(OC)c1)C2	none (no result: Mtb BioA inh, Yp Topo-I inh)
Cc1nc(P(=O)(c2ccccc2)c2ccccc2)c(N2CCOCC2)o1	none (no result: TcdB inh)
COc1cc(/C=N/N2C(=O)C3C4C=CC(CC4)C3C2=O)ccc1O (stereo not drawn)	TcdB inh 18 (no result: Mtb BioA inh)
CC(=O)Nc1ccc(S(=O)(=O)Nc2nc3ccccc3nc2-n2ccc(=NC(=O)c3ccccc3)cc2)cc1	none
O=C(c1cccc(F)c1)N1CC[C@@H]2[C@H]1c1cc(-c3ccccc3)ccc1N[C@@H]2CO	none (no result: Mtb BioA inh, Yp Topo-I inh)
CCOC(=O)/C(=N\Nc1ccccc1)N1CC1	none (no result: Mtb BioA inh)
CNCCc1ccccn1	none
CCOC(=O)/C=c1/s/c(=C/c2ccc3cc(OC)ccc3c2)c(=O)n1CC(=O)NCC1CCCO1 (stereo not drawn)	TcdB inh 12 (no result: Mtb BioA inh)
O=C(c1ccc2c(c1)OCO2)N1CC[C@@H]2[C@@H](CO)Nc3ccc(-c4ccc(F)cc4)cc3[C@@H]21	none (no result: Yp Topo-I inh)
CCOC(=O)N1CCN(CCC(=O)Nc2cc([N+](=O)[O-])ccc2OC)CC1	none (no result: Mtb BioA inh)
Oc1ccc(CCc2ccccn2)cc1	TcdB inh 14
CC(=O)Nc1ccc(S(=O)(=O)Nc2nc3ccccc3nc2-n2ccc(=NC(=O)c3ccc(F)cc3)cc2)cc1	TcdB inh 16
COc1ccc([C@H]2CC(=O)C=C(c3ccc(OC(F)(F)F)cc3)C2)cc1	none
COCCNC(=O)C[C@@H]1CC[C@@H]2[C@H](COc3ccc(NC(=O)c4cc(C)on4)cc3C(=O)N2C)O1	none (no result: Yp Topo-I inh)
COc1ccc(C)cc1NC(=O)C(OC(=O)c1cnccn1)c1ccccc1 (stereo not drawn)	none
COc1ccccc1/C=N/n1cnnc1	none (no result: TcdB inh)
CCCOc1ccc(C2=CC(=O)C[C@H](c3ccc(OC)cc3)C2)cc1	Yp Topo-I inh 60
CN1c2ccc(-c3cccc(F)c3)cc2[C@@H]2[C@@H](CCN2C(=O)C2CC2)[C@@H]1CO	none (no result: Yp Topo-I inh)
CCS(=O)(=O)c1ccc(O)c(NC(=O)/C=C/c2ccccc2)c1	none (no result: Mtb BioA inh)
COC(=O)CSc1nc(SCc2ccc(C)cc2)nc2c1CCCC2	Yp Topo-I inh 58 (no result: TcdB inh)

Screening results from PubChem.
